Results filed as inconclusive are left out. The source made the active and inactive calls. Calls follow the shape of the dose curve; as a rule, active = well fitted inhibition curve with a large enough effect; inconclusive = small, poorly fitted or top-dose-only effect; inactive = flat fitted curve, though single readings scatter.
Target: Luciferin 4-monooxygenase (Photinus pyralis) (UniProt P08659)
Experiment: Counterscreen Assay for Enhancers of SMN2 Splice Variant Expression: Interaction with Luciferase Reporter for Further Probe SAR
Details: purified firefly luciferase, luminescence, 5 min; series mostly up to 57.5 µM; activity change, negative = inhibition: at the top concentration
Text: NIH Chemical Genomics Center [NCGC] NIH Molecular Libraries Probe Production centers Network [MLPCN] MLPCN Grant: R03 MH084179-01 Assay Submitter (PI): Elliot Androphy NCGC Assay Overview: Spinal muscular atrophy (SMA) is caused by insufficient levels of the survival motor neuron protein SMN. The SMN locus on chromosome 5q13 contains two inverted copies of SMN called SMN1 and SMN2 which are 99% identical at the amino acid level. SMN1 is a fully functional protein and SMN2 skips exon 7 90% of the time. Skipping of exon 7 produces non-functional protein product. 10% of the SMN2 protein includes exon 7 and is fully functional. In the SMA disease state, mutations in the SMN1 locus are the cause of the disease state. Because only 10% of SMN2 is of the fully functional form, it is not sufficient to overcome the deficiency produced by the loss of the SMN1 product. A therapy that either increases the amount of SMN2 product made increases the inclusion of exon 7 has been proposed for the treatment of SMA. We have designed an assay to identify small molecules that can increase the amount of functional SMN2 product by appending a luciferase reporter gene after the native SMN2 gene, such that inclusion of exon 7 in the expressed product places the luciferase sequence in frame, thus generating functional luciferase enzyme. One potential source of false positives in the primary screening assay is stabilization of the reporter luciferase via direct binding. This assay attempts to identify such compounds by screening directly for luciferase activity in the absence of the cellular system.
NCGC Assay Protocol Summary: The primary screen utilizes a luciferase reporter gene assay, combining the promoter and splicing based cassettes in tandem with the major portion of the native SMN1 cDNA, and then transfected into HEK293 cells. Compounds that modulate luciferase signal presumably modulate expression of […]. In this assay, we utilize purified firefly luciferase in lieu of a cellular reporter to identify compounds interacting directly with luciferase in the primary screen. Sequence, Parameter, Value, Description (1) Reagent, 2.5 uL, Enzyme in buffer (note A) (2) Compound, 23 nL, From stock solutions (3) Time, 5 minutes, Room temp (4) Reagent#2.5 ul, Luciferase detection reagent (note B) (5) Detector, 1 sec integrate, Luminescent read on Viewlux (note C) Sigma enzyme (1 mg) considered to be MW 61,000 diluted in 357 ul assay buffer to 50 uM stock. A - Enzyme and buffer consists of 50 mM Tris-acetate pH 7.6, 10 mM Mg acetate 0.05% BSA, 0.01% Tween and 5 nM firefly luciferase B - Detection reagent = britelite plus diluted 1:10 in PBS C - Viewlux settings were 1 second integration medium sensitivity Keywords: Spinal muscular atrophy, SMA, SMN2, high throughput screening, MLSMR, MLPCN, NIH Roadmap, qHTS and NCGC

Chain of Luciferin 4-monooxygenase (Photinus pyralis) (P08659 whole entry, looked up, canonical isoform): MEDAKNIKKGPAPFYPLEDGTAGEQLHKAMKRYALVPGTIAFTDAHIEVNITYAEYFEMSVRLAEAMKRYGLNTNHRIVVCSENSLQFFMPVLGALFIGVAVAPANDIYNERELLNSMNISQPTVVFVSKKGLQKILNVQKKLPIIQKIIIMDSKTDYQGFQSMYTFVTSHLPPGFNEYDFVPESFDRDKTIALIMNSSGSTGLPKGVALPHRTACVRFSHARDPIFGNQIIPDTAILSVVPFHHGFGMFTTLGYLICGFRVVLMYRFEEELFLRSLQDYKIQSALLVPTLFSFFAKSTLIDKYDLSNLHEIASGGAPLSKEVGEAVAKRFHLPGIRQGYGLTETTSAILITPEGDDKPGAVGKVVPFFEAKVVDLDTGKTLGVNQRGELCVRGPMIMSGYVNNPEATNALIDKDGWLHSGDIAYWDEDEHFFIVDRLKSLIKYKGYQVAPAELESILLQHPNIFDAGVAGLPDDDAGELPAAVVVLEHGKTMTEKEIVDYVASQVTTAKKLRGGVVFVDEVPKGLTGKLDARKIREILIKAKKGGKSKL

Row | Compound | Potency | activity change, negative = inhibition
1 | CC(C)Oc1cccc(-c2cnc(N3CCC(C(N)=O)CC3)s2)c1 | 0.8 µM (active) | –
2 | CS(=O)(=O)c1ccc(-c2csc(N3CCC(C(N)=O)CC3)n2)cc1 | – | -17.5% (inactive)
3 | NC(=O)C1CCN(c2nnc(-c3ccc4c(c3)OCCCO4)s2)CC1 | 3.57 µM (active) | –
4 | Cc1cnc(N2CCC(C(N)=O)CC2)nc1-c1cccc(N(C)C)c1 | – | -6.67% (inactive)
5 | CS(=O)(=O)N1CCN(c2nc(-c3ccc(Br)cc3)cs2)CC1 | – | -14.8% (inactive)
6 | COc1ccccc1-c1csc(N2CCC(C(N)=O)CC2)n1 | – | -21.1% (inactive)
7 | N#Cc1ccc(-c2csc(N3CCC(C(N)=O)CC3)n2)cc1 | – | -17.5% (inactive)
8 | Brc1ccc(-c2csc(N3CCNCC3)n2)cc1 | – | -8.89% (inactive)
9 | NC(=O)C1CCN(c2nc(-c3cccc(Br)c3)cs2)CC1 | 31.8 µM (active) | –
10 | CC(C)Oc1cccc(-c2ccnc(N3CCC(C(N)=O)CC3)n2)c1 | 10.1 µM (active) | –
11 | NC(=O)C1CCN(c2ncc(Br)cn2)CC1 | – | -12.9% (inactive)
12 | NC(=O)C1CCN(c2nc(-c3cccc4sc5ccccc5c34)cs2)CC1 | 31.8 µM (active) | –
13 | CN(C)c1cccc(-c2nccc(N3CCC(C(N)=O)CC3)n2)c1 | – | -19.7% (inactive)
14 | c1c[nH]c(C2CCN(c3ncc(-c4ccc5c(c4)OCCCO5)s3)CC2)n1 | 10.1 µM (active) | –
15 | O=C(C1CCN(c2nc(-c3ccc(Br)cc3)cs2)CC1)N1CCNCC1 | – | 9.84% (inactive)
16 | NC(=O)C1CCN(c2nc(-c3ccc(C(F)(F)F)cc3)cs2)CC1 | 20.1 µM (active) | –
17 | NC(=O)C1CCN(c2nc(-c3ccc4c(c3)OCCCO4)cs2)CC1 | 0.897 µM (active) | –
18 | CCOc1ccc(-c2csc(N3CCC(C(N)=O)CC3)n2)cc1 | – | -29.5% (inactive)
19 | CN(C)C(=O)C1CCN(c2nc(-c3ccc(Br)cc3)cs2)CC1 | 8 µM (active) | –
20 | NC(=O)C1CCN(c2ncc(-c3ccc4c(c3)OCO4)s2)CC1 | 3.18 µM (active) | –
21 | CN(C)c1ccc(-c2csc(N3CCC(C(N)=O)CC3)n2)cc1 | – | -29% (inactive)
22 | CN(C)c1cccc(-c2cc(N3CCC(C(N)=O)CC3)ncn2)c1 | – | -20% (inactive)
